The values below come from PubChem BioAssay AID1508600 (Functional Genomics Laboratory (NCATS/FGL), 2020).

Out of some 53,000 sequences screened, about 3,700 (7%) were called active. This excerpt belongs to a sample that is enriched for actives. A number with no mark means an inactive call.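 How the source made its calls: active means gene knockdowns whose robust z-score for IL-1 alpha signal is at least 2 or at most -2, so actives lie on both sides; inactive means the rest.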

This assay can be described thus: Components of the Cytosolic LPS Sensing Pathway: Gene Identification via Genome-wide siRNA Screen.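 Further: robust z of the log signal after scaling to non-targeting control siRNA wells of the plate.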 The note with it: RAW264.7 macrophages, IL-1a HTRF, actives lie on both sides, screened at 100 nM (by protocol), cells primed 5 h with Pam3CSK4 first. The method in brief: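 IL-1a HTRF of supernatants after 24 hour LipidA transfection of Pam3CSK4-primed (5 hours) RAW264.7 cells, 48h post-siRNA transfection (100 nM). Scores: percent of plate negative-control median, then log-based robust z-score.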
A general note: TR-FRET usually uses a lanthanide donor and a delayed reading to cut background.
CGCAGUACCUAUUUGAGCGTT against Hs6st1: the z-score was 1.62.

For the sequence GGUUUCUUAGAUUAGCUAGTT against Map3k12, the z-score is 0.445.

In the case of GGCUAAAUAUGUGAUUAGUTT against Maob, the z-score was -0.311. Consider GGAAUGUGCCUAAGUUUGGTT against Ufc1, for which the z-score was 1.08. With GGAAAUGUACAAGACUGAUTT against Anxa2, the z-score was 2.29 (active). For the sequence GCUAAUACUGAAAUCGAUGTT against Ccdc73, the z-score was 1.02. As for GUAUUAAGACCAAACAGAUTT against Olfr623, the figure is -0.497; as for GGAGCAGUCUCCUUUUUGUTT against Pcnp, 2.14 (active); as for GGAAAACAAGACUUCAAUCTT against Gypa, 0.369. Take GGGAUUUUGUGAUGUCCGCTT against Mmp23: the z-score is 0.422. Next, GAUGGUCAUUGAUGUCCUUTT against Rps24: -0.694; GGAGAAGAGUUAUUGGAUATT against Dnajb4: 0.901; GGAGACUGGAGAGCAAAAUTT against Krt18: -1.44. Consider GGCAAGCUGUAAAAGAUGCTT against Noc3l, for which the z-score was 3.32 (active). Consider CCCUUCUCUGAUUGUCUGATT against Lce3b, for which the z-score is -0.452.

With GGAAUAUCUGAUAUCAGUATT against Mdga2, the z-score was 0.0727. Take GCUGAGUCCAUUGAAGAAGTT against Pebp4: the z-score was 0.255. Turning to CGCACAAGUGCUUGAGUUATT against Ccdc151, the z-score was 1.03. With GGAAUUUUAUGCCAAGAAUTT against Hip1r, the z-score was -3.89 (active). As to GGAAGAGGAGGAGUACAAGTT against Fnbp1, the z-score is -0.0804. As for CCUCUUGGUUAAAUAAUGUTT against Rnf103, the figure is -1.9; as for GGAUUCUUCAUUUCUAGUGTT against C1qtnf6, 0.231; as for GGUCCACAGUACCACAUAATT against Tespa1, -3.2 (active).

Regarding GCUAGAAAUAAGGCUGCACTT against Plekhg6, the z-score was -1.2. Consider GCAAUGCGACGUGCUCUAUTT against Trim67, for which the z-score was 0.136.

For GCUUGCUUCGCCUACAUUGTT against Slc46a3, the z-score is -0.501.

For the sequence GGGACUUAAGGUUAGACACTT against E330018D03Rik, the z-score was 0.163. Regarding GGAGUAUAUCUCGUUUAUATT against Ube2e2, the z-score was -0.221. Regarding “UUGGCUGCAUUAUCAUGAGTT against Olfr311”, the z-score is -0.419. Turning to CCUCAUUCAAGAAACCUCATT against Comtd1, the z-score is -1.13. With GGUGUGAUGCUUGAGUGUCTT against Skint3, the z-score was 2.08 (active). As for GCAACAUCGUAUGUUAAUGTT against Slc9a4, the z-score is 0.0571. CCAUAAAUGAGUCUUCAUUTT against Bnip5: the z-score is -0.0535. For GCUUUCAGCUAUUGGACCCTT against Kl, the z-score is 0.0919.

Consider GGAGAAAUAGAUUCAGUGATT against Cep170, for which the z-score is -0.839. Take GGAAAUGGAUCCAGAAUAUTT against Smarca1: the z-score was -1.12.

For the sequence GGGAAAGAAUUGGAUUGAATT against N4bp2l1, the z-score is -2.31 (active). On to GGAAUUGUAGAAAGUGUUGTT against Adh4, for which the z-score was 1.66. Regarding GGACCCAAGAAGUUUUAUUTT against Zbbx, the z-score was 1.3. As to CGGCUGCAUUUCAACAAGGTT against Snrpc, the z-score was -1.92.

Consider GGUGAAUGUAGUGUUAAAATT against Cyrib, for which the z-score is -0.204.

For the sequence GGUUCUUAAUGCAUUCCCGTT against Cyp2d9, the z-score was -0.786. Regarding GGAGGCUUUUCAGACCAAGTT against 3830406C13Rik, the z-score is 0.334.

For the sequence GCCAUUGGGUGUAACAUUUTT against Mpp6, the z-score is 3.35 (active). Turning to “GGCUGAUGGAAAUCCUUAATT against Ctif”, the z-score was 0.0158. GGUCGUGUACUCGUUCAGUTT against Pcdh10: the z-score is 2.04 (active). Next, GGAAAGCACCCAAGAAAUGTT against Gspt1: -0.915. Next, AUGGUAUACUAUUAUGCUGTT against Mup20: 1.62; GCACUACCAAGGCGAUAACTT against Tspan18: -0.624; GGGAGCUCCAUUUAAAUUATT against Cnot6: -0.516. In the case of GCAAGUGACGGUUUAUCUGTT against Las1l, the z-score is -1.68.

CCGAUGACGAACAGUUUGATT against Eif4ebp3: the z-score was 2.08 (active). As for GGUCUAUCUGAAGAACAGUTT against Xpo5, the figure is 1.02; as for CCUAUGUUUGGUGAUUAUGTT against Alg6, 0.264; as for GGUGAAAUCCAUUAAAGAATT against Fth1, -2.06 (active).

For the sequence GCCCUCAUUUGUCCUACAUTT against Arhgef2, the z-score is 0.202.

Consider GCUACAUACCCAAAUACAUTT against Trpc4ap, for which the z-score is 2.1 (active).

As for GCUAUUUGACUUGUUGUAATT against Rab30, the z-score is 0.269. Turning to GGUCCACACCAGACAUCAATT against Wfdc5, the z-score was 0.263. GGAAAGUGUUUUCUCAUGATT against Klf9: the z-score is -0.23. For CCACCUUAACUGUUGCUUUTT against Mmp2, the z-score is 0.691.

In the case of GCUGAUUAGCCAUGUAAUUTT against Cebpg, the z-score is -0.481. On to GCGACAAUAUGAGUCACCUTT against Fsd1, for which the z-score was -2.07 (active). Consider CCAGCUAUACGAAGACUUCTT against Hdhd3, for which the z-score is 0.0525.

On to GGCCAUCUAAAAAUAGUAATT against Ccdc171, for which the z-score was 0.707. Regarding CCUUUGGAAUUUCUAAUACTT against Stil, the z-score was -0.286.

As for GCUUACCAAAAGGAUAUCCTT against Zfand2b, the z-score was -1.94. On to GGAUGAGGAGGAAAAGCUGTT against Nop2, for which the z-score was -1.86. Consider GGACAUCAAGAAGGACAAATT against Ppp2r5d, for which the z-score was 0.874.
